About 360 (0.18%) of roughly 200,000 compounds were called active. No stated cut-off is given here; in the data, active means inhibition above about 25%; inactive means the rest. The sample as a whole holds a higher share of actives than the screen did.
Each compound was assayed against Toll-like receptor 4 (Homo sapiens) + Myeloid differentiation primary response protein MyD88 (Homo sapiens) (UniProt O00206+Q99836) (assay: inhibitors of TLR4-MyD88 association in cells, primary screen, cell-based, HeLa CL3-4, BLA complementation, FRET ratio (AID 861;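 further: 0% = vehicle and 100% = reference inhibitor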)). Conditions: HeLa CL3-4 TLR4/MyD88 BLA complementation, at 8.4 µM, hits give high values.
Sequence of Toll-like receptor 4 (Homo sapiens) + Myeloid differentiation primary response protein MyD88 (Homo sapiens) (O00206 whole entry, looked up): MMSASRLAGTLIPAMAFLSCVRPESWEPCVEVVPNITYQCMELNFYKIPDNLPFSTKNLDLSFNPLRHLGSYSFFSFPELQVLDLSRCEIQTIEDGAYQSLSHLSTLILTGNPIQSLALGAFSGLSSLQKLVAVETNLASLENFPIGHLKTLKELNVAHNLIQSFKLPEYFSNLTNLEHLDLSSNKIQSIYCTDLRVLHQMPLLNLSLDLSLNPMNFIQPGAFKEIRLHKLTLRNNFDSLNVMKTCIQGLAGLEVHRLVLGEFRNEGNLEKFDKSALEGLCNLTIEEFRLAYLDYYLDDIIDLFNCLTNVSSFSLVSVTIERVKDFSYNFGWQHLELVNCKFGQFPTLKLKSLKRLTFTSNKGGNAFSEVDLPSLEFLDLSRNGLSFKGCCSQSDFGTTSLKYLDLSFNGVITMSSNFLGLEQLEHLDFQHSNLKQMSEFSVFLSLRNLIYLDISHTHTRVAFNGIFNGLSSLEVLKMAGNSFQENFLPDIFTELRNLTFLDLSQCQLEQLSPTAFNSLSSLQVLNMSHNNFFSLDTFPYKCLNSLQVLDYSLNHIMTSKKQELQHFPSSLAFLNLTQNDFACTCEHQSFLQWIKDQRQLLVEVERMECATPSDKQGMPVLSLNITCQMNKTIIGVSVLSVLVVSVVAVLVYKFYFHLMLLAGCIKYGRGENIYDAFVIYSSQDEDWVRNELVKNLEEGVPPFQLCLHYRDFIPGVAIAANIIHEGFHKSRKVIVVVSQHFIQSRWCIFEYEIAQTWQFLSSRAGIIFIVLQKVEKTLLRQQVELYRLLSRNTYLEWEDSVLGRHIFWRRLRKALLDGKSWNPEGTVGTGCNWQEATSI
Sequence of Toll-like receptor 4 (Homo sapiens) + Myeloid differentiation primary response protein MyD88 (Homo sapiens) (Q99836 whole entry, looked up): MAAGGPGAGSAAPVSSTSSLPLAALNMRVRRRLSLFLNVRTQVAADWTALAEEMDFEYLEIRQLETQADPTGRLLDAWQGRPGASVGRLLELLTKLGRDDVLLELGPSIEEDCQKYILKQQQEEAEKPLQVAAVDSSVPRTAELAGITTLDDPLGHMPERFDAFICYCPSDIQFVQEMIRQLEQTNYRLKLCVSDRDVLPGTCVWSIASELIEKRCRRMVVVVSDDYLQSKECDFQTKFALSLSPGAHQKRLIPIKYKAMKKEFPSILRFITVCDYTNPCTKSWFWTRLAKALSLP

Question: For `COc1ccc(CN2CCN(c3ccccc3F)CC2)c(OC)c1`, which inhibition is on record?
Answer: The inhibition was 29.3% (active).

Question: How did the inhibition turn out when `Fc1cccc(F)c1CN1CCN(Cc2c(F)cccc2F)CC1` was run?
Answer: Its inhibition is 6.5% (inactive).

Question: With `CCOc1ccc(C2SCC(=O)Nc3c2c(C)nn3C2CCOC(C)(C)C2)cc1` (stereo not given) as the compound, how does the inhibition read?
Answer: The inhibition was -12% (inactive).

Question: With `CC(C)c1ccc(O)c(CN2CCN(c3ccccc3)CC2)c1` as the compound, how does the inhibition read?
Answer: The inhibition was -8.07% (inactive).

Question: With `CN(C)CCCN=Cc1c(O)n(Cc2ccco2)c(=O)[nH]c1=O` as the compound, how does the inhibition read?
Answer: Its inhibition is -1.36% (inactive).
